Our source for the log2 fold change values is the supplement of paper PMC10849652.

Targets with a hit are over-represented here; the source holds about 7,900 in all. About 0.6% of all pairs of compound and target were hits. A number with no mark means an inactive call.

Sequence of UniProt Q9BUK6 (Q9BUK6 whole entry, looked up): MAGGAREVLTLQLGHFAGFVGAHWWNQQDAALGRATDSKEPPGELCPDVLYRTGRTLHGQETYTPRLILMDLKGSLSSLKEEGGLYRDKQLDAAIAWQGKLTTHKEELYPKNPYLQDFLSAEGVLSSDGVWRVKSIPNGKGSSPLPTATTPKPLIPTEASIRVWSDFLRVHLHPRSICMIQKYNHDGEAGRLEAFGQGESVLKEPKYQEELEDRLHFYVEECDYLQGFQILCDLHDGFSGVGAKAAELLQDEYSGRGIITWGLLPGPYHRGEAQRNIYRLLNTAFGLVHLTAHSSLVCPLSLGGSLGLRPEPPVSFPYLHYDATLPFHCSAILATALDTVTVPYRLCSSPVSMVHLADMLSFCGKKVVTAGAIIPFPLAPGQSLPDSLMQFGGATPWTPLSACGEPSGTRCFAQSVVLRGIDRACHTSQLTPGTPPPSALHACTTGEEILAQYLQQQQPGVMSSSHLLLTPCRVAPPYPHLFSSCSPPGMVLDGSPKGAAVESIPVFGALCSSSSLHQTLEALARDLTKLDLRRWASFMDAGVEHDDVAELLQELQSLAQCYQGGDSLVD
Sequence of UniProt P68402 (P68402 whole entry, looked up): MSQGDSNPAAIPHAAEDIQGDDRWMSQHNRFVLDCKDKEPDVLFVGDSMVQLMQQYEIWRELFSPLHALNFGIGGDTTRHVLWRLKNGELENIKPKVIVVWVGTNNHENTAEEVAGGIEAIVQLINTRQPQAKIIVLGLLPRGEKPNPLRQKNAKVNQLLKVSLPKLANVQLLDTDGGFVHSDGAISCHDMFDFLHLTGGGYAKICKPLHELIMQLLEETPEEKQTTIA
Sequence of UniProt P57740 (P57740 whole entry, looked up): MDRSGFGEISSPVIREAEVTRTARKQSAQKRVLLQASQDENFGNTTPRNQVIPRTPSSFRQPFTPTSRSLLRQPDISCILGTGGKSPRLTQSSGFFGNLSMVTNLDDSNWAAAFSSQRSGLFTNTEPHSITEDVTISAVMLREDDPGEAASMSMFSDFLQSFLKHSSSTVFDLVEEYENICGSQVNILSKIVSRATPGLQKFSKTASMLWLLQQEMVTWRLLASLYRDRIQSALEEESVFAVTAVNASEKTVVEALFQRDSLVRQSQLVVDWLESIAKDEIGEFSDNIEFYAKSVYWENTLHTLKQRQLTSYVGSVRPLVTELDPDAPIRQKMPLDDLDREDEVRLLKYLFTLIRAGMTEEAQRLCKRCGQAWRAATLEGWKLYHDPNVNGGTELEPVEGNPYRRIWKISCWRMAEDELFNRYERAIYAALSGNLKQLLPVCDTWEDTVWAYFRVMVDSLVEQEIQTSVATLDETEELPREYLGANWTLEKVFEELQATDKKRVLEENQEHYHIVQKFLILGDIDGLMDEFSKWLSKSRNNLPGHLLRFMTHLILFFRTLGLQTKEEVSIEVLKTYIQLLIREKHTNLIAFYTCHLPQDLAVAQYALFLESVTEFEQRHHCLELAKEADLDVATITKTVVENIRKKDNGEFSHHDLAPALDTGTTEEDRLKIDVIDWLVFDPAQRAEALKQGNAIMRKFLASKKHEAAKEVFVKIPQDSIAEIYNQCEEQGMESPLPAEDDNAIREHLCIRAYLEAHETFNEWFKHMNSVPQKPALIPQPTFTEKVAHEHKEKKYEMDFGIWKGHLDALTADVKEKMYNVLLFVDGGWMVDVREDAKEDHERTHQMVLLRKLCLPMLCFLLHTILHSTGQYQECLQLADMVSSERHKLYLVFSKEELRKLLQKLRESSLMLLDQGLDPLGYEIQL
Sequence of UniProt O15118 (O15118 whole entry, looked up): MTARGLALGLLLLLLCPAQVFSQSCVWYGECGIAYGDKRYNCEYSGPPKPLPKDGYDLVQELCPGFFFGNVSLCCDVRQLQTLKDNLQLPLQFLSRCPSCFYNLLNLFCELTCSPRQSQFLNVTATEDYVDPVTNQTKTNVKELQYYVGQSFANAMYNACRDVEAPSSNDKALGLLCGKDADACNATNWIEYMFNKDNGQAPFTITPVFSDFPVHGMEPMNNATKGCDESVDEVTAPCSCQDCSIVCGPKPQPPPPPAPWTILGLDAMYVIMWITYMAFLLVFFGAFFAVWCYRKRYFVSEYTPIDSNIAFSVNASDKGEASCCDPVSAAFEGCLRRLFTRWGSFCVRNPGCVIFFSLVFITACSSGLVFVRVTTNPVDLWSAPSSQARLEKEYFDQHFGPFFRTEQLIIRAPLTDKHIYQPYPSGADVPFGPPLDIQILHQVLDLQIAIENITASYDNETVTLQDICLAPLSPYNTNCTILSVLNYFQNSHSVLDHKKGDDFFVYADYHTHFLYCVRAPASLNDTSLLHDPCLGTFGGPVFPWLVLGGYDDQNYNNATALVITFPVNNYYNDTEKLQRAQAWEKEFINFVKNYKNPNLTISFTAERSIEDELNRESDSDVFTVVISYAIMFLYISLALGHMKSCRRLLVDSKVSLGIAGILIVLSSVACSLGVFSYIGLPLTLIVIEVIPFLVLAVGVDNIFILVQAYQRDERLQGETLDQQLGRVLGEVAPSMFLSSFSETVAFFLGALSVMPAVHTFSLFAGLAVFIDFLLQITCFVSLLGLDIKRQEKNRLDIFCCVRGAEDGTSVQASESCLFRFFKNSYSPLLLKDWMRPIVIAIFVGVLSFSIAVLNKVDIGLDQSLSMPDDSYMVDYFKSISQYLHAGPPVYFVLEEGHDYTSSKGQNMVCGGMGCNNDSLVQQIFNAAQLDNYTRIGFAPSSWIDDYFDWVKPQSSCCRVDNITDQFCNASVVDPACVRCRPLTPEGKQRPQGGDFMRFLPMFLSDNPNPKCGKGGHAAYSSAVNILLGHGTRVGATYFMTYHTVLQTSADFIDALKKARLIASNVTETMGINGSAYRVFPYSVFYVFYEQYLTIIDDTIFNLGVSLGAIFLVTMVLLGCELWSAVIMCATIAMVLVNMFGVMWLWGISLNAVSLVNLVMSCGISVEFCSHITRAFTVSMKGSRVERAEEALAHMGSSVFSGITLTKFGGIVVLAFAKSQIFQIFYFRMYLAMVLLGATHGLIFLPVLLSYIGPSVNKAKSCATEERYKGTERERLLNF
Sequence of UniProt Q9Y2X3 (Q9Y2X3 whole entry, looked up): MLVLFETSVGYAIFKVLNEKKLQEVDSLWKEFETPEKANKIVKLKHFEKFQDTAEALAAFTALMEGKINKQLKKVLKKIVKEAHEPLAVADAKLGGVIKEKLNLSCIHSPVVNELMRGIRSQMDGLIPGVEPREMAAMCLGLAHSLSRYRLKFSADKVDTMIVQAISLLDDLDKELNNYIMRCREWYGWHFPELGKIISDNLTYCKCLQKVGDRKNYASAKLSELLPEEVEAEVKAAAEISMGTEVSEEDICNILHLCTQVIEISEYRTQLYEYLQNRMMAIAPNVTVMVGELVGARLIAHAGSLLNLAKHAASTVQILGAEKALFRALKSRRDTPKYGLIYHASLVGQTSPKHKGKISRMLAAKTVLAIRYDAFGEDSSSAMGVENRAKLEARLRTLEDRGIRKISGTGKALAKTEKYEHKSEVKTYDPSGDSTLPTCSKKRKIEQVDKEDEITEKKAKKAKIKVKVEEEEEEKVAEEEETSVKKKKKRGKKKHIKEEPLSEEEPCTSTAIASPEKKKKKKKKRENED
Sequence of UniProt P84157 (P84157 whole entry, looked up): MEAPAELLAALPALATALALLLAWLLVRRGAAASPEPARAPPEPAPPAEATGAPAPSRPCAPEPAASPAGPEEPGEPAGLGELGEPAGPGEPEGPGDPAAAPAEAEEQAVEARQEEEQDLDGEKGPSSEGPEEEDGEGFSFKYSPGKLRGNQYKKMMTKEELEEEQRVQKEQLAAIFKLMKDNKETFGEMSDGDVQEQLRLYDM
Sequence of UniProt Q9BW27 (Q9BW27 whole entry, looked up): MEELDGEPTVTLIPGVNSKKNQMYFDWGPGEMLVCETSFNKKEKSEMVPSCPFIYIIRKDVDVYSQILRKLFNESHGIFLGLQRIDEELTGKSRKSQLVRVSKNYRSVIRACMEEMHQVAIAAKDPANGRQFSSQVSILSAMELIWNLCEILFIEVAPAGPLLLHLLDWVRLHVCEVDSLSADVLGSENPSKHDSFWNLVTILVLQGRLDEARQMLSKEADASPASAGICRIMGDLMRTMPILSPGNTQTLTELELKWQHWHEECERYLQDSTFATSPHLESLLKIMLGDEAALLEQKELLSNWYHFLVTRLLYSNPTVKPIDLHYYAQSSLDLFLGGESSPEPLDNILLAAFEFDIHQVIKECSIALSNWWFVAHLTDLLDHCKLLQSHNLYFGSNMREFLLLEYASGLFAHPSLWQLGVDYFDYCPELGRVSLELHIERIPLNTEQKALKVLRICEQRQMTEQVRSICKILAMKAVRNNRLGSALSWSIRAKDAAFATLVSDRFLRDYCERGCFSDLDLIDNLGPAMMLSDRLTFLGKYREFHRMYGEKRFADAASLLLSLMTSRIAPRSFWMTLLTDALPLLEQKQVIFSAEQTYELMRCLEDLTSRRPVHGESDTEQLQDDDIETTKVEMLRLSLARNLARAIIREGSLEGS
Sequence of UniProt P49116 (P49116 whole entry, looked up): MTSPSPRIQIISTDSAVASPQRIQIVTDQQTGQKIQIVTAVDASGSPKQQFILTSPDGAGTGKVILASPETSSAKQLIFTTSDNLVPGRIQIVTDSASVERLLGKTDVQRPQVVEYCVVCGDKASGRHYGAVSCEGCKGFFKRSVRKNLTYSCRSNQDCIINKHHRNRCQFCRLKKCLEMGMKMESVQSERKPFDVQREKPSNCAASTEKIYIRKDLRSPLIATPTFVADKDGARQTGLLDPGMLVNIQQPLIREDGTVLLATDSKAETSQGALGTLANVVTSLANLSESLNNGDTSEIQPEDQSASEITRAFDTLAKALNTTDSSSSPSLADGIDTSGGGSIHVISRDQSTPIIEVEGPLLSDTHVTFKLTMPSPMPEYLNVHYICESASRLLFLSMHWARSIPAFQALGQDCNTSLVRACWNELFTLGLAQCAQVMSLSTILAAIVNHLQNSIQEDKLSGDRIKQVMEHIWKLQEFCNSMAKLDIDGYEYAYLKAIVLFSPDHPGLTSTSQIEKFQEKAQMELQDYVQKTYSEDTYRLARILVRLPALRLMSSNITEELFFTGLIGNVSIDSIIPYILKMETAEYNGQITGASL

Compound in one assay: CCCS(=O)(=O)Nc1ccc(F)c(C(=O)c2c[nH]c3ncc(Cl)cc23)c1F
Put plainly: log2 fold change, soluble protein after heating vs DMSO (PISA); higher = thermal stabilisation; K562 cells, 10 uM, 30 min; active = over 0.2 and 3.5 SD of the protein, either way, in both replicates (recomputed). In a few lines: (§1)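 K562 cells (2×10^6 cells/mL) were treated with 10 μM compound for 30 min, and aliquots were heated for 3 min over 48°C-58°C. Pooled aliquots were extracted in PBS with 0.5% NP-40 at 4°C, and the supernatant after 21,000xg for 90 min was measured by TMTpro 16plex LC-MS/MS with channel sums equalised. Reported thermal stability, relative to control samples and from duplicates, is a log2 fold change.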
Regarding MORF4L2 (UniProt Q15014), the log2 fold change was 0.036.
On to MRPL46 (UniProt Q9H2W6), for which the log2 fold change is -0.006.
NCKAP1 isoform 2 (UniProt Q9Y2A7): the log2 fold change was 0.015.
As for MSTO1 (UniProt Q9BUK6), the log2 fold change was 0.018.
For the target MSH3 (UniProt P20585), the log2 fold change is 0.053.
As to NANS (UniProt Q9NR45), the log2 fold change is 0.026.
Consider OSTC (UniProt Q9NRP0), for which the log2 fold change is 0.068.
Regarding NCOR1 (UniProt O75376), the log2 fold change was -0.149.
Consider MRPS21 (UniProt P82921), for which the log2 fold change was 0.132.
Still for that read-out and setting: the result for NISCH (UniProt Q9Y2I1) reads 0.116; that for NUP85 (UniProt Q9BW27), 0.019; that for MPHOSPH10 (UniProt O00566), 0.009.
Regarding NOP58 (UniProt Q9Y2X3), the log2 fold change is 0.041.
MRPS26 (UniProt Q9BYN8): the log2 fold change was 0.049.
As to MRPS24 (UniProt Q96EL2), the log2 fold change is 0.057.
The same measure, in the same setting: the result for MON1B (UniProt Q7L1V2) reads 0.032; that for OSBP (UniProt P22059), 0.027; that for MINK1 (UniProt Q8N4C8), 0.024.
In the case of MRPS9 (UniProt P82933), the log2 fold change was 0.053.
Regarding NR2C2 isoform 2 (UniProt P49116), the log2 fold change is 0.03.
Still for that read-out and setting: the result for NUP107 (UniProt P57740) reads 0.219; that for PAFAH1B2 (UniProt P68402), -0.135.
In the case of MXRA7 (UniProt P84157), the log2 fold change is -0.032.
Consider NOP53 (UniProt Q9NZM5), for which the log2 fold change is -0.147.
For MRPS25 (UniProt P82663), the log2 fold change was 0.078.
As for MND1 (UniProt Q9BWT6), the log2 fold change was -0.024.
With OTUD6B (UniProt Q8N6M0), the log2 fold change was 0.14.
As to NDUFB8 (UniProt O95169), the log2 fold change is -0.04.
OXSR1 (UniProt O95747): the log2 fold change is 0.038.
Take NOL7 (UniProt Q9UMY1): the log2 fold change is -0.121.
For the target MRPL34 (UniProt Q9BQ48), the log2 fold change is 0.051.
The same measure, in the same setting: next, MT-ATP6 (UniProt P00846): -0.043.
Same read-out and setting: the result for MRPS35 (UniProt P82673) reads -0.022.
On to NECTIN2 (UniProt Q92692), for which the log2 fold change was 0.019.
With NAA38 isoform 2 (UniProt Q9BRA0), the log2 fold change is 0.042.
Regarding NPC1 (UniProt O15118), the log2 fold change was -0.019.
The same measure, in the same setting: the result for NOSIP (UniProt Q9Y314) reads 0.168.
On to NDUFB7 (UniProt P17568), for which the log2 fold change is -0.014.
On the same count and under the same terms, the result for PACS1 (UniProt Q6VY07) reads 0.023.

Compound in another assay: CCCc1cc(C)[nH]c(=O)c1CNC(=O)c1cc(-c2ccnc(N3CCN(C)CC3)c2)cc2c1cnn2C(C)C
Described as above. In a few lines: as §1
For MORF4L2 (UniProt Q15014), the log2 fold change was 0.038.
Take MRPL46 (UniProt Q9H2W6): the log2 fold change was 0.009.
On to NCKAP1 isoform 2 (UniProt Q9Y2A7), for which the log2 fold change is 0.064.
Same read-out and setting: next, MSTO1 (UniProt Q9BUK6): -0.012.
As for MSH3 (UniProt P20585), the log2 fold change was -0.013.
On to NANS (UniProt Q9NR45), for which the log2 fold change is 0.007.
For the target OSTC (UniProt Q9NRP0), the log2 fold change is -0.058.
Turning to NCOR1 (UniProt O75376), the log2 fold change is -0.079.
In the case of MRPS21 (UniProt P82921), the log2 fold change was -0.018.
As to NISCH (UniProt Q9Y2I1), the log2 fold change is -0.077.
As for NUP85 (UniProt Q9BW27), the log2 fold change was -0.02.
For the target MPHOSPH10 (UniProt O00566), the log2 fold change is 0.047.
As for NOP58 (UniProt Q9Y2X3), the log2 fold change is 0.081.
The same measure, in the same setting: next, MRPS26 (UniProt Q9BYN8): -0.056.
Take MRPS24 (UniProt Q96EL2): the log2 fold change is -0.016.
On to MON1B (UniProt Q7L1V2), for which the log2 fold change was -0.036.
As for OSBP (UniProt P22059), the log2 fold change is -0.003.
For MINK1 (UniProt Q8N4C8), the log2 fold change was 0.003.
On the same count and under the same terms, next, MRPS9 (UniProt P82933): -0.019.
The same measure, in the same setting: next, NR2C2 isoform 2 (UniProt P49116): 0.04; NUP107 (UniProt P57740): -0.031; PAFAH1B2 (UniProt P68402): -0.355.
Regarding MXRA7 (UniProt P84157), the log2 fold change was -0.078.
Regarding NOP53 (UniProt Q9NZM5), the log2 fold change was 0.204.
On to MRPS25 (UniProt P82663), for which the log2 fold change is -0.082.
Regarding MND1 (UniProt Q9BWT6), the log2 fold change is -0.091.
OTUD6B (UniProt Q8N6M0): the log2 fold change is 0.084.
The same measure, in the same setting: the result for NDUFB8 (UniProt O95169) reads -0.025; that for OXSR1 (UniProt O95747), 0.007; that for NOL7 (UniProt Q9UMY1), 0.088.
On to MRPL34 (UniProt Q9BQ48), for which the log2 fold change is 0.066.
The same measure, in the same setting: next, MT-ATP6 (UniProt P00846): -0.014; MRPS35 (UniProt P82673): 0.149.
As for NECTIN2 (UniProt Q92692), the log2 fold change is 0.005.
As for NAA38 isoform 2 (UniProt Q9BRA0), the log2 fold change was -0.129.
Regarding NPC1 (UniProt O15118), the log2 fold change is -0.028.
Regarding NOSIP (UniProt Q9Y314), the log2 fold change is 0.047.
For the target NDUFB7 (UniProt P17568), the log2 fold change was -0.124.
As to PACS1 (UniProt Q6VY07), the log2 fold change was 0.092.
